Assay results as given in PubChem BioAssay (NCI).
The panel holds about 83,000 compounds, 20% with a hit somewhere; the sample as a whole holds those more often.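 Growth was measured after 48 h exposure to one concentration of compound in 96-well plates. Values under 10 count as active.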 A number with no mark means an inactive call. The source made the active and inactive calls.

Tests used:
Assay in all cases: NCI-60 one-dose screen, 48 h (100 = growth as untreated, 0 = no growth, -100 = all killed)
Conditions in all cases: 10 µM unless noted
[1] = test system: DU-145 prostate
[2] = test system: K-562 leukemia
[3] = test system: MALME-3M melanoma
[4] = test system: MDA-MB-231 breast
[5] = test system: RXF 393 renal
[6] = test system: SF-268 CNS
[7] = test system: SF-295 CNS
[8] = test system: SF-539 CNS
[9] = test system: UACC-257 melanoma
[10] = test system: M14 melanoma

SMILES	growth [1]	growth [2]	growth [3]	growth [4]	growth [5]	growth [6]	growth [7]	growth [8]	growth [9]	growth [10]
Cc1[nH]c(=S)[nH]c(=O)c1C	110%	99.7%	109%	105%	115%	108%	103%	103%	92.9%	109%
C=CC(=O)OC1CCC(C(C)(C)CC)CC1 (stereo not given)	113%	109%	110%	106%	113%	102%	120%	105%	115%	107%
Cc1ccc2[nH]c3ccccc3c2c1	104%	89.8%	95.2%	111%	112%	103%	103%	101%	104%	110%
Cc1ccc(S(=O)(=O)Oc2ccc3sc4c(CO)ccc(NCCN(C)C)c4c(=O)c3c2)cc1	-97.6% [100 µM] (active)	-61.4% [100 µM] (active)	-89.5% [100 µM] (active)	-90.7% [100 µM] (active)	-57.5% [100 µM] (active)	-61.3% [100 µM] (active)	-78.7% [100 µM] (active)	-93.1% [100 µM] (active)	-82% [100 µM] (active)	-96.5% [100 µM] (active)
Cc1cc(Nc2ccc3c(c2)OCO3)c2cc3c(cc2n1)OCO3	3.67% (active)	36.8%	24.4%	32.3%	6.97% (active)	37.9%	-62.6% (active)	-15.5% (active)	75.7%	-16.7% (active)
COc1cc(C(=O)O)c(O)c(C(C)(C)C)c1	106%	101%	102%	103%	117%	105%	102%	102%	97.9%	105%
COC1CC(OC(=O)c2ccc([N+](=O)[O-])cc2)C(COC(=O)c2ccc([N+](=O)[O-])cc2)O1 (stereo not given)	119%	107%	140%	105%	103%	112%	94.5%	105%	91.9%	110%
Cc1ccc(S(N)(=O)=O)cc1Cl	120%	92.3%	116%	98%	125%	108%	113%	106%	109%	105%
C=C(OC(C)=O)c1ccccc1	113%	83%	108%	103%	113%	102%	105%	108%	83.7%	97.3%
NNC(=O)c1ccccc1N	120%	118%	110%	113%	40.6%	114%	110%	112%	93.9%	106%
CCN(Cc1ccc(Cl)c(Cl)c1)c1ccc2nc(N)nc(N)c2c1C	-85.5% (active)	-83.9% (active)	-84% (active)	-84.9% (active)	-80.1% (active)	-70.1% (active)	-62.8% (active)	-97.8% (active)	-77.7% (active)	-70.1% (active)
O=Cc1c(O)c2ccccc2[nH]c1=O	158%	111%	139%	99.6%	114%	110%	109%	97.9%	84.8%	94.4%
NC(=O)c1cc2c3ccccc3ccn2c1-c1ccccc1	5.57% (active)	4.64% (active)	86%	29.3%	25.5%	22%	4.09% (active)	-19.7% (active)	64.9%	11.3%
CCCCCCCCCCCCCCCCCC(=O)NCCNC(=O)CCCCCCCCCCCCCCCCC	97.5%	57.4%	93.5%	75.3%	109%	89.3%	100%	96.9%	105%	95.6%
CCCC1OC(c2ccco2)OCC1CC (stereo not given)	104%	105%	118%	102%	136%	101%	105%	106%	93.1%	102%
COc1c(CNC(=O)CCl)cc2[nH]c(C)cc2c1CNC(=O)CCl	65.8%	63.5%	82%	87.7%	60.8%	59.4%	64.7%	72.3%	51.9%	47.3%
CN=S(=O)(OCCCCCOS(=O)(=NC)c1ccc(C)cc1)c1ccc(C)cc1 (stereo not given)	85.7%	70.4%	100%	97.2%	123%	99%	91.6%	90.7%	124%	96.9%
NC(=S)c1c(N)n(C2OC(CO)C(O)C2O)c2ncnc(N)c12 (stereo not given)	4.75% (active)	-17.2% (active)	-53.4% (active)	29.7%	-69.3% (active)	-3.78% (active)	-0.294% (active)	-51.2% (active)	-10.2% (active)	-24.5% (active)
Nc1cccc2cccc(O)c12	99.1%	89.5%	75.2%	65.7%	90.6%	96.1%	93.8%	109%	100%	96.7%
COc1nc(Nc2cccc(C(F)(F)F)c2)nc(OC)n1	105%	87%	116%	90.7%	102%	98.4%	88.4%	98%	121%	113%
CC12CCC3c4ccc(O)cc4CCC3C1CCC2=O (stereo not given)	112%	93.9%	113%	83.5%	103%	99%	112%	96.6%	93.8%	102%
O=c1cc(Cl)nc2ccccn12	110%	110%	117%	120%	106%	112%	106%	102%	107%	107%
O=C(CCl)Nc1ccccc1SCc1cc(Cl)cc2c1OCOC2	101%	32.1%	-69.1% (active)	88.6%	77.1%	93.8%	94%	93.5%	101%	69.8%
CCNCC(C)(C)O	118%	111%	100%	94.9%	117%	119%	103%	102%	98.7%	95.5%
N#CCCN1C(=O)CCC1C(=O)O (stereo not given)	114%	96.8%	114%	129%	115%	97.3%	101%	104%	93.4%	104%
OC(CBr)CCBr (stereo not given)	110%	100%	85.6%	104%	109%	104%	94%	96.3%	87.8%	104%
Cc1ccc([N+](=O)[O-])c(C)n1	114%	114%	100%	117%	128%	98.6%	97.7%	89.5%	98.1%	110%
CCNC(=O)OCCc1c2ccccc2nc2ccccc12	122%	88.2%	126%	119%	97.4%	109%	127%	109%	112%	120%
O=C(c1ccccc1)c1ccc(-c2ccc(O)cc2)cc1	69.8%	90.2%	84%	55.4%	-4.28% (active)	67.4%	29.6%	79.5%	25.3%	25.8%
COc1ccc(C2CCCCC2=O)cc1 (stereo not given)	123%	104%	120%	120%	110%	116%	100%	102%	106%	108%
